# Results published in the supplement of paper PMC11732987, “Enantioselective OTUD7B fragment discovery through chemoproteomics screening and high-throughput optimisation” (Communications Chemistry, 2025).
# Values without a mark were called inactive.
# Tests used:
# Assay in all cases: log2 ratio of Biotin-Ahx-Ub-VS probe labelling (fragment/DMSO); higher = less target engagement (more negative = stronger competition), active = hit call of the paper (q ≤ 0.05, log2 ratio ≤ -1)
# Conditions in all cases: compound concentration: 200 uM; treatment time: 3 h
# USP9X = USP9X (UniProt Q93008)
# Procedure, shortened: (§1)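 HEK293T lysate (495 µg per sample, in Tris/CHAPS/IGEPAL buffer with protease inhibitors) was exposed in triplicate for 3 h to fragment at 200 µM or to vehicle, then to Biotin-Ahx-Ub-VS at 0.5 µM final for 1 h. Labelled DUBs were enriched on NeutrAvidin, digested with LysC and trypsin, and analysed by diaPASEF LC-MS/MS. Spectronaut label-free quantities were normalised to the global median, and values are average log2 ratios of fragment over vehicle from an unpaired t-test. Only proteins with ≥2 unique peptides were used.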
# UniProt O00487 = target: UniProt O00487
# Procedure, shortened: as §1
# UniProt O00507 = target: UniProt O00507
# Procedure, shortened: as §1
# UniProt P51784 = target: UniProt P51784
# Procedure, shortened: as §1
# UniProt Q5T2D3 = target: T1, UniProt Q5T2D3
# T1 sequence (whole entry): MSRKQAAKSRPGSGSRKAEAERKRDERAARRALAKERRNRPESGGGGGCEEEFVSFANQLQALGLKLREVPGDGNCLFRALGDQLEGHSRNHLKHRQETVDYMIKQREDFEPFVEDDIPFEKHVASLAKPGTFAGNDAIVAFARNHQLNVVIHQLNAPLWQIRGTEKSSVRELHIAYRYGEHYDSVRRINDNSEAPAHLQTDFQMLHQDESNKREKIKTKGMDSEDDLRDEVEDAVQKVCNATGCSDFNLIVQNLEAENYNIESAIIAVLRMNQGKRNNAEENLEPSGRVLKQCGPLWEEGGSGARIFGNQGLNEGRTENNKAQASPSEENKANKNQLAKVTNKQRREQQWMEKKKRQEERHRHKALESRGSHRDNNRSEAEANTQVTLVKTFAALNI
# Procedure, shortened: as §1
# UniProt Q8TE49 = target: T2, UniProt Q8TE49
# T2 sequence (whole entry): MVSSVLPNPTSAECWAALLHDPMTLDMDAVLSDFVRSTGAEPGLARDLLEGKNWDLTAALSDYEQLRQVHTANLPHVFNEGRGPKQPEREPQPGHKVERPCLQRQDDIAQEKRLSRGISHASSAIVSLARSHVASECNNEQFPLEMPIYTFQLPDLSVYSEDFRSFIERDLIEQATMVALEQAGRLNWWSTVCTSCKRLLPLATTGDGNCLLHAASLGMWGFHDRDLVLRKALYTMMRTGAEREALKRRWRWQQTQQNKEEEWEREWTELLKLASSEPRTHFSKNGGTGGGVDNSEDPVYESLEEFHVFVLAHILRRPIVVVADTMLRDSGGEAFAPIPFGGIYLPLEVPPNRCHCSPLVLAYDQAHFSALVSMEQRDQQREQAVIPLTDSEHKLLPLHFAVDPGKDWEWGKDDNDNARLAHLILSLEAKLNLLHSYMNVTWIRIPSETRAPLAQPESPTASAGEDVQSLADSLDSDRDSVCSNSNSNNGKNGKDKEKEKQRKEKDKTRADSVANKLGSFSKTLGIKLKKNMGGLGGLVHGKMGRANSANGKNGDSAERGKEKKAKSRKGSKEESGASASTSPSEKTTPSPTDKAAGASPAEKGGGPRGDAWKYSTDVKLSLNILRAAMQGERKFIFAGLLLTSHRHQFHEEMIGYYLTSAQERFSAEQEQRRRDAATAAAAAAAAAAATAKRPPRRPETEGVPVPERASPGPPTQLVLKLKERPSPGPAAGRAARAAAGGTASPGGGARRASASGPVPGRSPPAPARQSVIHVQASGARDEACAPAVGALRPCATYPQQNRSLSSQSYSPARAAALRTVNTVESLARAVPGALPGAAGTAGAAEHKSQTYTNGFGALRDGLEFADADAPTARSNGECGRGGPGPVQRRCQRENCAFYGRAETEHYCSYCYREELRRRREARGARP
# Procedure, shortened: as §1
# UniProt Q9P2H5 = target: T3, UniProt Q9P2H5
# T3 sequence (whole entry): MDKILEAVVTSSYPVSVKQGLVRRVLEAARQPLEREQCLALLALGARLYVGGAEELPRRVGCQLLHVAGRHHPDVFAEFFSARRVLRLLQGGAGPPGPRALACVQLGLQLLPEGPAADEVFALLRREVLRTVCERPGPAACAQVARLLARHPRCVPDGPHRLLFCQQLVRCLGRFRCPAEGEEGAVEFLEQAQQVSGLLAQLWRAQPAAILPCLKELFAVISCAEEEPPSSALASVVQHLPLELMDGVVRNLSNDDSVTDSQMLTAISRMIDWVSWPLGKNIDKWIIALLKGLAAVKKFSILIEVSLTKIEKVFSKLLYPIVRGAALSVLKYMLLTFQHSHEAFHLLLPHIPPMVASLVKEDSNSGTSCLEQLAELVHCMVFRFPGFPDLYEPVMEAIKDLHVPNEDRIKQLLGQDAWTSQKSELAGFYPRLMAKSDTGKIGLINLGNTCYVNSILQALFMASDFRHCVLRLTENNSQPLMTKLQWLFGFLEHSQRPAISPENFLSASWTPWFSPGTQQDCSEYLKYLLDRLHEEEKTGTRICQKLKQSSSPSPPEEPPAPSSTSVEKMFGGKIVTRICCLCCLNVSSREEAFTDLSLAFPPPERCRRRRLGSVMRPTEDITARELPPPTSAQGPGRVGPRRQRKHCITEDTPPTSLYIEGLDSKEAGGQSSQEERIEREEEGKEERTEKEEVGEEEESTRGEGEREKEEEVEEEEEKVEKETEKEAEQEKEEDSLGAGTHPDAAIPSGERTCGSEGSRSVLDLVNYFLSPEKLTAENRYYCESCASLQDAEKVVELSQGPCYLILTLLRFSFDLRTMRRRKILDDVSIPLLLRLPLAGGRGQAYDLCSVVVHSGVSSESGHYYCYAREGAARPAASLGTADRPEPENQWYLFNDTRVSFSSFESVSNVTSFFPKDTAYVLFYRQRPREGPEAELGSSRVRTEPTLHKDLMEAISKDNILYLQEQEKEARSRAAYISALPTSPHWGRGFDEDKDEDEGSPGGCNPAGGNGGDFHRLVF
# Procedure, shortened: as §1
# UniProt Q9UGI0 = target: T4, UniProt Q9UGI0
# T4 sequence (whole entry): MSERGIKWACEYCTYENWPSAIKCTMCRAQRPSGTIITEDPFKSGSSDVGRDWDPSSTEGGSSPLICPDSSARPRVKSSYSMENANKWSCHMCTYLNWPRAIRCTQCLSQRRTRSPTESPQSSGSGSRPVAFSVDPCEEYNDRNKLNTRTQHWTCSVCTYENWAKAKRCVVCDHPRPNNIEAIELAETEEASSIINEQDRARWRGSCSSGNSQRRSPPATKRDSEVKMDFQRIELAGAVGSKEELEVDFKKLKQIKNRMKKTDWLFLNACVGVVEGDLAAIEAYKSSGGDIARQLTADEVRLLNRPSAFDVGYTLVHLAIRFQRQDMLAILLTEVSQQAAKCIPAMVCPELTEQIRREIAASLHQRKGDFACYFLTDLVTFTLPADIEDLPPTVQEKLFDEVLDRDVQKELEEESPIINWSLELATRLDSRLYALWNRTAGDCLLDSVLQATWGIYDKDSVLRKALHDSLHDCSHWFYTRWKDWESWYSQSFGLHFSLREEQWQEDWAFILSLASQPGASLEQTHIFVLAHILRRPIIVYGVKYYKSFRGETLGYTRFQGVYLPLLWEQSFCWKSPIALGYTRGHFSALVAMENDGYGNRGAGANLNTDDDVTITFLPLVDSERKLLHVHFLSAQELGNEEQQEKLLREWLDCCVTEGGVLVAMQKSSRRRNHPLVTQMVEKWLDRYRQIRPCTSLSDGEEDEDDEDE
# Procedure, shortened: as §1
# YOD1 = target: T5, YOD1 (UniProt Q5VVQ6)
# T5 sequence (whole entry): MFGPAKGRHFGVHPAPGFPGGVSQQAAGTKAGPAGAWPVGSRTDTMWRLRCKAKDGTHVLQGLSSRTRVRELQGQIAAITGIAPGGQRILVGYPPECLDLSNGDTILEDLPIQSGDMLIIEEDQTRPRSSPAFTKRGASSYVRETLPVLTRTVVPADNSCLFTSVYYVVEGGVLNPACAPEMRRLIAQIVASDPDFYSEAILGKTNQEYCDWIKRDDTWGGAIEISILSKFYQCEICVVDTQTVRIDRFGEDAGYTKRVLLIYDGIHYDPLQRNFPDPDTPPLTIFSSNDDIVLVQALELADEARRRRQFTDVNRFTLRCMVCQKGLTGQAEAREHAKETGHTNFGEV
# Procedure, shortened: as §1
# Sequence of UniProt O00507 (O00507 whole entry): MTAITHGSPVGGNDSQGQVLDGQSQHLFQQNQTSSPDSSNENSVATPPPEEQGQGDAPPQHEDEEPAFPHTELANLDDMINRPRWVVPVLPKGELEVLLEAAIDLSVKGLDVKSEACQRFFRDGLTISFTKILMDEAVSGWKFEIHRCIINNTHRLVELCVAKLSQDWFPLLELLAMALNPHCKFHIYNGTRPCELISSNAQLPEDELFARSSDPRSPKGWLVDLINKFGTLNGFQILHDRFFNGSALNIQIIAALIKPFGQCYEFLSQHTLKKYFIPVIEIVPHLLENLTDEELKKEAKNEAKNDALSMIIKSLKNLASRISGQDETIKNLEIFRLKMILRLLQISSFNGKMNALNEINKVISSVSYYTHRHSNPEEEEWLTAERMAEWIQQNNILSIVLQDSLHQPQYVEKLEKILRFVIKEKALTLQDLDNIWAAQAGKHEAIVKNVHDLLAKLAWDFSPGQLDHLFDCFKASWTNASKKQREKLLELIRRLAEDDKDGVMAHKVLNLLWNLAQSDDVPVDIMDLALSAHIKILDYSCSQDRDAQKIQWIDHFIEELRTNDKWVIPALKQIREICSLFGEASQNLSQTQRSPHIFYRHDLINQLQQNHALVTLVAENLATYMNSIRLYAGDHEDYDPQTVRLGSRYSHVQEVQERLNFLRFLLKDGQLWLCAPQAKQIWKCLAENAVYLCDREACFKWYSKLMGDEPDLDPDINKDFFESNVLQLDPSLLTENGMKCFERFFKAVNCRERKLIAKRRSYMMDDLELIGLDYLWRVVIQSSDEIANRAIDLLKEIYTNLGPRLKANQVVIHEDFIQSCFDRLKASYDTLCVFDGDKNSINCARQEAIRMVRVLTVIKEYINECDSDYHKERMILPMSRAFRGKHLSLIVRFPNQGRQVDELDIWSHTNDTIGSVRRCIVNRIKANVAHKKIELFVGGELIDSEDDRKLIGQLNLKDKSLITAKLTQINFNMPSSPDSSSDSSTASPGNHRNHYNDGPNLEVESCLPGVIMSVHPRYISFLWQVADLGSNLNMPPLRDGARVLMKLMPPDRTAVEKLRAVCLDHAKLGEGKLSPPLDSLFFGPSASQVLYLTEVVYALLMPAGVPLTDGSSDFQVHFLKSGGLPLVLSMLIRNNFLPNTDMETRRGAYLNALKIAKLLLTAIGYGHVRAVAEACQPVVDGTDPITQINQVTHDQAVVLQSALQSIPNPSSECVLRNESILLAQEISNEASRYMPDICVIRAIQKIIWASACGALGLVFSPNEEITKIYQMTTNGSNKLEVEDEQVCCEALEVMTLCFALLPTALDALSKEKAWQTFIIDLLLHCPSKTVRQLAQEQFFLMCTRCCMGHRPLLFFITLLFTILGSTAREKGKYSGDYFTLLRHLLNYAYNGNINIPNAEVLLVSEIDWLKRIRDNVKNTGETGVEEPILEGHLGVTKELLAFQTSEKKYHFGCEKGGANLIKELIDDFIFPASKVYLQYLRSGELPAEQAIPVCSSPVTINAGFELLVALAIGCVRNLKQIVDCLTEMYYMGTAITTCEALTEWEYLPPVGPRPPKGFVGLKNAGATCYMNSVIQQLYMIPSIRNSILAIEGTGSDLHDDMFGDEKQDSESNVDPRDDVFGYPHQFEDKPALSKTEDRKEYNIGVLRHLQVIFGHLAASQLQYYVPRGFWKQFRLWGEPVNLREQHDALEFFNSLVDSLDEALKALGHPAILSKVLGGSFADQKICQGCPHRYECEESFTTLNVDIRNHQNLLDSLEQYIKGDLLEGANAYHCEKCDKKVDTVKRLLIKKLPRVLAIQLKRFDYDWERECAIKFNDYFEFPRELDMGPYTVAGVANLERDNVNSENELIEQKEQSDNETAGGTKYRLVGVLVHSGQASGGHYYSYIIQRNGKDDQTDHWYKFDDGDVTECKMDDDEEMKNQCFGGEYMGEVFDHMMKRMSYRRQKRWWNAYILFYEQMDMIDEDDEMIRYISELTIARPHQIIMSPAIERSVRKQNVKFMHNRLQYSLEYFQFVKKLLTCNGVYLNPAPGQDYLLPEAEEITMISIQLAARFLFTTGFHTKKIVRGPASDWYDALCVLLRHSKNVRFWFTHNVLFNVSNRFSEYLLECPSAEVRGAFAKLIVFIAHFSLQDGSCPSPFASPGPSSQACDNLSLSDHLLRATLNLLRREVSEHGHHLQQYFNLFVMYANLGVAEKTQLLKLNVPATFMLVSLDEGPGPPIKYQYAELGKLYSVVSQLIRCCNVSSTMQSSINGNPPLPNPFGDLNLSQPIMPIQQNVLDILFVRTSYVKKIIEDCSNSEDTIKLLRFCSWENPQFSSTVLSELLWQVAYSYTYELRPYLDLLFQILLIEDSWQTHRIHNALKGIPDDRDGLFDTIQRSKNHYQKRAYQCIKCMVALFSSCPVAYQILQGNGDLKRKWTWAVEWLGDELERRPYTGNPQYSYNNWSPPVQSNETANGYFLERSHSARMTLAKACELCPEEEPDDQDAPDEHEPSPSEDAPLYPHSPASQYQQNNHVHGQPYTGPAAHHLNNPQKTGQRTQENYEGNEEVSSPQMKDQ
# Sequence of USP9X (Q93008 whole entry, the tested form may be a part): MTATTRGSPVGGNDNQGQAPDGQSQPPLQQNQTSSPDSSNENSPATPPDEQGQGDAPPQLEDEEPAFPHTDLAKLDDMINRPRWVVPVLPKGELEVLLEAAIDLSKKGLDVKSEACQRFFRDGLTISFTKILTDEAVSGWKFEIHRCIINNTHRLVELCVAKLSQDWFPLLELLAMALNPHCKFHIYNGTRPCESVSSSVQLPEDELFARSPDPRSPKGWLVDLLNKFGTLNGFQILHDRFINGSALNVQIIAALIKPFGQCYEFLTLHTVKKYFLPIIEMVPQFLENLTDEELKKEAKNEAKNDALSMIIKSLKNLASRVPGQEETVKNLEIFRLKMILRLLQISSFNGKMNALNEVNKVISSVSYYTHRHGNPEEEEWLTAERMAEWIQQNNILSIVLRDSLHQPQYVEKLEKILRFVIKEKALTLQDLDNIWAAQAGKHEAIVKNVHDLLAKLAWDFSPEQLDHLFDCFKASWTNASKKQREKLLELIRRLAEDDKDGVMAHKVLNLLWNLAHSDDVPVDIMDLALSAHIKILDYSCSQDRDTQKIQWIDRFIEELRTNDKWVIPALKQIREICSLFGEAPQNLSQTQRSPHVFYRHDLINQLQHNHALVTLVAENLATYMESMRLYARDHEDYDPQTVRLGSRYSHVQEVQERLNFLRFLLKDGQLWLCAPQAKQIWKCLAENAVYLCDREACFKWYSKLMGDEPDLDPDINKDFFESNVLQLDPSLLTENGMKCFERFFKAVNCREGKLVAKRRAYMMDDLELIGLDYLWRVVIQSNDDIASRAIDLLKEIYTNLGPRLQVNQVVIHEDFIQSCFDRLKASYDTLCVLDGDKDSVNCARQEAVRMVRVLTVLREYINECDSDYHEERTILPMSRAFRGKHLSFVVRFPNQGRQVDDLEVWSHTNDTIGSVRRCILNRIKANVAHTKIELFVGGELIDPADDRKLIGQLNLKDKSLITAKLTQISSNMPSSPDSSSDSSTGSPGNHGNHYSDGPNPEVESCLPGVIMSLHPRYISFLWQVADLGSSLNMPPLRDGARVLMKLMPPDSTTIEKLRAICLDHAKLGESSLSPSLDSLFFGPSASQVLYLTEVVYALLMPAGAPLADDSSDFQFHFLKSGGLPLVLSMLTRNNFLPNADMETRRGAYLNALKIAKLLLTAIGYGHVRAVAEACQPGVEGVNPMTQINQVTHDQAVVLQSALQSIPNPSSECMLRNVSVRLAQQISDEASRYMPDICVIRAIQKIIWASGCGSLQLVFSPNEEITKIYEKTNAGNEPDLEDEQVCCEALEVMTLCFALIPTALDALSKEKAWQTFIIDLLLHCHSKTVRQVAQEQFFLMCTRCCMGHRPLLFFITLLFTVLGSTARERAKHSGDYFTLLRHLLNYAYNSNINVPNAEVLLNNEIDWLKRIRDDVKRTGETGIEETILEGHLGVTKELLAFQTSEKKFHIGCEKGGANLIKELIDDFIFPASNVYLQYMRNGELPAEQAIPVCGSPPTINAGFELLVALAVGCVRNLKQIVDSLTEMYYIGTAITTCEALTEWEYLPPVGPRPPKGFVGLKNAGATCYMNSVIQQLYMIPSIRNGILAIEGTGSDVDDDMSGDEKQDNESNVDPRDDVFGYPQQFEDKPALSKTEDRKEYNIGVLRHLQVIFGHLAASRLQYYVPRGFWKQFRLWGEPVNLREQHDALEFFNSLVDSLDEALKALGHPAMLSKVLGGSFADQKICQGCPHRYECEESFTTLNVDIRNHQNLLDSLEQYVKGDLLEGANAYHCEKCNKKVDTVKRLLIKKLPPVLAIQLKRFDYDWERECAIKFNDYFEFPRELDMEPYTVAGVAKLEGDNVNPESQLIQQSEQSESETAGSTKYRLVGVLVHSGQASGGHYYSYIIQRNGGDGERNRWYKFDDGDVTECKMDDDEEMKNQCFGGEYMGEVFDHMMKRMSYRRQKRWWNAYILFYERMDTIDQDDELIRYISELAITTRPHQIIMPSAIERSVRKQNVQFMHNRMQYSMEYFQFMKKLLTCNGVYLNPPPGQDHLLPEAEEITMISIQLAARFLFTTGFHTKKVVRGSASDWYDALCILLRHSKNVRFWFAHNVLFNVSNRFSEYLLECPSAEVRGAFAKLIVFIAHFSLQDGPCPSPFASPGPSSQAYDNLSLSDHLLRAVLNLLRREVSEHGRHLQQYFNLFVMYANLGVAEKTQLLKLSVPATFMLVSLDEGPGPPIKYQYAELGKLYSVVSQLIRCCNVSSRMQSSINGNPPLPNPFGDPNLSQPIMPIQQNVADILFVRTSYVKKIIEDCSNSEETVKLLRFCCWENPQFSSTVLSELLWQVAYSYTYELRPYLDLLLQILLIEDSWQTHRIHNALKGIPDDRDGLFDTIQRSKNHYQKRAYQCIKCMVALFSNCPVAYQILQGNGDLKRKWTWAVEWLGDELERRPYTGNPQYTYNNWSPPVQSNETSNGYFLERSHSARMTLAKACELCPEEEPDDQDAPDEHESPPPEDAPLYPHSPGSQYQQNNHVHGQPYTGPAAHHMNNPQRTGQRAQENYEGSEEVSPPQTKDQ
smiles,measurement,setting,value
NC(=O)C1CCCCN1C(=O)CCl (centres undefined),log2 ratio of Biotin-Ahx-Ub-VS probe labelling,USP9X,-0.213
same,log2 ratio of Biotin-Ahx-Ub-VS probe labelling,UniProt O00487,-0.0664
same,log2 ratio of Biotin-Ahx-Ub-VS probe labelling,UniProt O00507,0.156
same,log2 ratio of Biotin-Ahx-Ub-VS probe labelling,UniProt P51784,-0.0148
same,log2 ratio of Biotin-Ahx-Ub-VS probe labelling,UniProt Q5T2D3,-0.206
same,log2 ratio of Biotin-Ahx-Ub-VS probe labelling,UniProt Q8TE49,-1.95 (active)
same,log2 ratio of Biotin-Ahx-Ub-VS probe labelling,UniProt Q9P2H5,-0.204
same,log2 ratio of Biotin-Ahx-Ub-VS probe labelling,UniProt Q9UGI0,-0.866
same,log2 ratio of Biotin-Ahx-Ub-VS probe labelling,YOD1,0.154
